Assay results published in PubChem BioAssay (NCATS).
Records with an inconclusive call do not appear. Entries that show only a call come without a potency. Calls of active or inactive are those of the source. The call rests on the fitted dose curve; in most records, active means well fitted inhibition curve with a large enough effect; inconclusive means small, poorly fitted or top-dose-only effect; inactive means flat fitted curve, though single readings scatter.

How the values were obtained:
Assay in all cases: qHTS profiling for inhibitors of Plasmodium falciparum proliferation (AID 504749); further: nearly all actives have a fitted effect of over 60% in size
Conditions in all cases: P. falciparum in erythrocytes, SYBR Green DNA, 72 h; series mostly up to 28.7 µM
CP291 = tested on: CP291
Method in brief: (§1)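 Infected RBCs, 0.3% parasitemia/2.5% Hct final; cpd 72 h, 37 C, 5% CO2; lysis buffer with saponin/triton/SYBR Green I, o/n RT dark; FI 485/535; norm. to artemisinin (0.29 uM) and DMSO.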

CP297 = tested on: CP297
Method in brief: as §1

CP305 = tested on: CP305
Method in brief: as §1

CP315 = tested on: CP315
Method in brief: as §1

CP325 = tested on: CP325
Method in brief: as §1

CP329 = tested on: CP329
Method in brief: as §1

CP335 = tested on: CP335
Method in brief: as §1

DIV14 = tested on: DIV14
Method in brief: as §1

DIV17 = tested on: DIV17
Method in brief: as §1

DIV30 = tested on: DIV30
Method in brief: as §1

Dd2 = tested on: Dd2
Method in brief: as §1

ECU = tested on: ECU
Method in brief: as §1

FAB9 = tested on: FAB9
Method in brief: as §1

GB4 = tested on: GB4
Method in brief: as §1

HB3 = tested on: HB3
Method in brief: as §1

ICS = tested on: ICS
Method in brief: as §1

JCK = tested on: JCK
Method in brief: as §1

N140 = tested on: N140
Method in brief: as §1

P93_24 = tested on: P93_24
Method in brief: as §1

P94_40 = tested on: P94_40
Method in brief: as §1
Potency means the concentration at half of the fitted maximal effect.

SMILES | Potency (CP291) | Potency (CP297) | Potency (CP305) | Potency (CP315) | Potency (CP325) | Potency (CP329) | Potency (CP335) | Potency (DIV14) | Potency (DIV17) | Potency (DIV30) | Potency (Dd2) | Potency (ECU) | Potency (FAB9) | Potency (GB4) | Potency (HB3) | Potency (ICS) | Potency (JCK) | Potency (N140) | Potency (P93_24) | Potency (P94_40)
CC[C@H]1CN2CCc3cc(OC)c(OC)cc3[C@H]2C[C@@H]1C[C@@H]1NCCc2cc(OC)c(OC)cc21 | 269 nM (active) | 379 nM (active) | 379 nM (active) | 757 nM (active) | 478 nM (active) | 379 nM (active) | 379 nM (active) | 379 nM (active) | 338 nM (active) | 478 nM (active) | 178 nM (active) | 316 nM (active) | 141 nM (active) | 269 nM (active) | 316 nM (active) | 178 nM (active) | 141 nM (active) | 316 nM (active) | 282 nM (active) | 251 nM (active)
CC(C)(C)NC(=O)[C@H]1CN(Cc2cccnc2)CCN1C[C@@H](O)C[C@@H](Cc1ccccc1)C(=O)N[C@H]1c2ccccc2C[C@H]1O | 15100 nM (active) | – | 13500 nM (active) | – | – | – | 12000 nM (active) | 13500 nM (active) | – | 9530 nM (active) | – | 11200 nM (active) | – | 5360 nM (active) | – | – | inactive | – | 14100 nM (active) | 11200 nM (active)
Nc1ccn([C@@H]2CS[C@H](CO)O2)c(=O)n1 | inactive | inactive | inactive | inactive | inactive | inactive | inactive | inactive | inactive | inactive | inactive | inactive | inactive | inactive | inactive | inactive | inactive | inactive | inactive | inactive
Nc1ccn([C@@H]2O[C@H](CO)[C@H](O)C2(F)F)c(=O)n1 | 4260 nM (active) | 6750 nM (active) | 5360 nM (active) | 8490 nM (active) | 2390 nM (active) | 5360 nM (active) | 2390 nM (active) | 849 nM (active) | 953 nM (active) | 2690 nM (active) | 1780 nM (active) | 5010 nM (active) | 1410 nM (active) | 953 nM (active) | 3980 nM (active) | 3980 nM (active) | – | 1120 nM (active) | 316 nM (active) | 316 nM (active)
COC(=O)C1=C(C)NC(C)=C(C(=O)OCCN2CCN(C(c3ccccc3)c3ccccc3)CC2)C1c1cccc([N+](=O)[O-])c1 (centres undefined) | 4780 nM (active) | 4260 nM (active) | 5360 nM (active) | 4780 nM (active) | 3790 nM (active) | 4780 nM (active) | 1690 nM (active) | 3790 nM (active) | 1690 nM (active) | 1690 nM (active) | 1580 nM (active) | 2510 nM (active) | 7080 nM (active) | 2690 nM (active) | 3160 nM (active) | 1000 nM (active) | 12600 nM (active) | 1580 nM (active) | 2820 nM (active) | 2000 nM (active)
CN1c2cc(O)c(N=NC(N)=O)cc2CC1S(=O)(=O)O (centres undefined) | inactive | inactive | inactive | inactive | inactive | inactive | inactive | inactive | inactive | inactive | inactive | inactive | inactive | inactive | inactive | inactive | inactive | inactive | inactive | inactive
O=C(O)CO.[NH2-].[NH2-].[Pt+2] | inactive | inactive | inactive | inactive | inactive | inactive | inactive | inactive | – | inactive | inactive | inactive | inactive | inactive | inactive | – | inactive | inactive | inactive | inactive
CC1(C)O[C@@H]2C[C@@H]3[C@H]4C[C@@H](F)C5=CC(=O)C=C[C@]5(C)[C@@]4(F)[C@@H](O)C[C@]3(C)[C@]2(C(=O)CO)O1 | – | – | – | – | – | – | inactive | – | – | 10700 nM (active) | inactive | inactive | inactive | – | inactive | – | inactive | inactive | inactive | inactive
COc1c(N2C[C@@H]3CCCN[C@H]3C2)c(F)cc2c(=O)c(C(=O)O)cn(C3CC3)c12 | inactive | inactive | – | inactive | inactive | inactive | inactive | inactive | inactive | inactive | inactive | inactive | inactive | – | inactive | inactive | – | inactive | – | inactive
C[C@H]1C[C@@H]2[C@@H]([C@@H](O)C[C@@]3(C)[C@H]2CC[C@]3(O)C(=O)CO)[C@@]2(C)C=CC(=O)C=C12 | inactive | – | inactive | inactive | inactive | inactive | inactive | inactive | inactive | inactive | inactive | inactive | inactive | inactive | inactive | inactive | inactive | inactive | inactive | inactive
CCC1=C[C@@H]2CN(C1)Cc1c([nH]c3ccccc13)[C@@](C(=O)OC)(c1cc3c(cc1OC)N(C)[C@@H]1[C@@](O)(C(=O)OC)[C@H](OC(C)=O)[C@]4(CC)C=CCN5CC[C@]31[C@@H]54)C2 | 3010 nM (active) | 3790 nM (active) | 3010 nM (active) | 3790 nM (active) | 3790 nM (active) | 3010 nM (active) | 1690 nM (active) | 3790 nM (active) | 3790 nM (active) | 4260 nM (active) | 891 nM (active) | 3980 nM (active) | – | 2130 nM (active) | 7940 nM (active) | 3160 nM (active) | 14100 nM (active) | 1410 nM (active) | 2240 nM (active) | 1580 nM (active)
Nc1ccc(S(=O)(=O)Nc2ncccn2)cc1 | inactive | inactive | inactive | – | inactive | inactive | inactive | inactive | inactive | inactive | inactive | inactive | inactive | inactive | inactive | inactive | inactive | inactive | inactive | inactive
CC=CC1=C(C(=O)O)N2C(=O)[C@H](NC(=O)[C@H](N)c3ccc(O)cc3)[C@@H]2SC1 | inactive | inactive | inactive | inactive | inactive | inactive | inactive | inactive | – | inactive | inactive | inactive | inactive | inactive | inactive | inactive | inactive | inactive | inactive | inactive
O=c1[nH]c(=O)n(C2CCCO2)cc1F (centres undefined) | inactive | inactive | inactive | inactive | inactive | inactive | inactive | inactive | inactive | inactive | inactive | inactive | inactive | inactive | inactive | inactive | inactive | inactive | inactive | inactive
COc1cc(C(=O)NS(=O)(=O)c2ccccc2C)ccc1Cc1cn(C)c2ccc(NC(=O)OC3CCCC3)cc12 | inactive | – | inactive | – | inactive | inactive | – | – | – | – | – | inactive | inactive | – | inactive | – | inactive | inactive | inactive | 12600 nM (active)
COC(=O)C[C@](O)(CCCC(C)(C)O)C(=O)O[C@@H]1C(OC)=C[C@]23CCCN2CCc2cc4c(cc2[C@H]13)OCO4 | 33.8 nM (active) | 16.9 nM (active) | 33.8 nM (active) | 23.9 nM (active) | 33.8 nM (active) | – | 21.3 nM (active) | 26.9 nM (active) | 23.9 nM (active) | 33.8 nM (active) | 12.6 nM (active) | 17.8 nM (active) | 56.2 nM (active) | 30.1 nM (active) | 28.2 nM (active) | 15.8 nM (active) | 6.3 nM (active) | 20 nM (active) | 28.2 nM (active) | 15.8 nM (active)
